From PubChem BioAssay (NCATS) come the findings set out here.

Results filed as inconclusive are left out. Where a call stands in place of a potency, no number is given. Activity calls are given as the source filed them. Calls follow the shape of the dose curve; as a rule, active = well fitted inhibition curve with a large enough effect; inconclusive = small, poorly fitted or top-dose-only effect; inactive = flat fitted curve, though single readings scatter.
Potency is read from the fitted curve at half-maximal effect.

The first test has as its system CP185. Kind of test: qHTS profiling for inhibitors of Plasmodium falciparum proliferation (AID 504749). Also: nearly all actives have a fitted effect of over 60% in size. Particulars: P. falciparum in erythrocytes, SYBR Green DNA, 72 h; series mostly up to 28.7 µM. The procedure, abridged:
(§1)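 Readout was DNA-dye fluorescence from lysed cultures, ex 485/em 535 nm. Parasitized red cells had grown 72 h with compound; data scaled between 0.29 uM artemisinin and DMSO wells and corrected using vehicle-only plates.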
As for `COc1ccc(-c2cc(=S)ss2)cc1`, the Potency entry was “inactive”.
Turning to `CCCCCCCCCCCCCCCCCC(=O)O`, the Potency result was “inactive”.
On the same count and under the same terms, in the case of `CN1CCN(c2cc3c(nn2)Oc2ccccc2N3C)CC1` it was “inactive”; in that of `Clc1ccccc1-c1nc(-c2ccncc2)no1`, “inactive”; in that of `Cc1ccc(O)c(-n2nc3ccccc3n2)c1`, “inactive”.
As to `CCCCCC[C@@H](O)C/C=C\CCCCCCCC(=O)O`, the Potency entry is “inactive”.
Still for that read-out and setting: in the case of `Cc1cc(O)c2ccccc2c1O` it was “inactive”; in that of `Nc1ccc(C(=O)O)c(O)c1`, “inactive”.
On the same count and under the same terms, the entry for `CCOc1ccc2nc(S(N)(=O)=O)sc2c1` is “inactive”; for `CCCCCCCCCCCC(=O)[O][Sn]([CH2]CCC)([CH2]CCC)[O]C(=O)CCCCCCCCCCC` it is “inactive”.
On the same count and under the same terms, in the case of `O=C(O)c1cc(O)c(O)c(O)c1` it was “inactive”; in that of `Nc1cc(-c2ccncc2)c[nH]c1=O`, “inactive”.
`CCCCCCCCCCCCCCCC(=O)OC(C)C`: the Potency entry was “inactive”.
On the same count and under the same terms, the entry for `O=C(O)COc1ccc(C(=O)c2cccs2)c(Cl)c1Cl` is “inactive”; for `CCCSc1ccc2nc(NC(=O)OC)[nH]c2c1` it is “inactive”.
On the same count and under the same terms, the entry for `O=C1CN(/N=C/c2ccc(-c3ccc([N+](=O)[O-])cc3)o2)C(=O)N1` is “inactive”; for `COc1cc(/C=C/C(=O)N2CCN(CC(=O)N3CCCC3)CC2)cc(OC)c1OC` it is “inactive”; for `O=C(/C=C/c1ccccc1)NCCO` it is “inactive”.
With `Cc1[nH]cnc1CN1CCc2c(c3ccccc3n2C)C1=O`, the Potency result is “inactive”.
Same read-out and setting: the entry for `CC1OC1P(=O)(O)O` (stereo not drawn) is “inactive”.
Same read-out and setting: the entry for `Cc1nc2ccccc2n1Cc1ccc(Cl)cc1` is “inactive”; for `O=C(O)c1ccccc1Nc1cccc(C(F)(F)F)c1` it is “inactive”.
Turning to `O=C(O)Cc1ccc(-c2ccccc2)cc1`, the Potency entry is “inactive”.

The next test concerns CP191. Described as above. Particulars: P. falciparum in erythrocytes, SYBR Green DNA, 72 h; series mostly up to 28.7 µM. The procedure, abridged:
as §1
For `COc1ccc(-c2cc(=S)ss2)cc1`, the Potency result was “inactive”.
Same read-out and setting: in the case of `CCCCCCCCCCCCCCCCCC(=O)O` it was “inactive”.
`CN1CCN(c2cc3c(nn2)Oc2ccccc2N3C)CC1`: the Potency result was “inactive”.
On the same count and under the same terms, in the case of `CC(=O)[C@]1(O)Cc2c(O)c3c(c(O)c2[C@@H](O[C@H]2C[C@H](N)[C@H](O)[C@H](C)O2)C1)C(=O)c1c(O)cccc1C3=O` it was 6.31 µM (active); in that of `Clc1ccccc1-c1nc(-c2ccncc2)no1`, “inactive”.
Same read-out and setting: in the case of `Cc1ccc(O)c(-n2nc3ccccc3n2)c1` it was “inactive”.
Same read-out and setting: the entry for `CCCCCC[C@@H](O)C/C=C\CCCCCCCC(=O)O` is “inactive”; for `Cc1cc(O)c2ccccc2c1O` it is “inactive”.
In the case of `CN1[C@@H]2CC[C@H]1CC(OC(c1ccccc1)c1ccccc1)C2` (stereo partly drawn), the Potency was 8.91 µM (active).
With `Nc1ccc(C(=O)O)c(O)c1`, the Potency result is “inactive”.
On to `CCOc1ccc2nc(S(N)(=O)=O)sc2c1`, for which the Potency entry is “inactive”.
On the same count and under the same terms, in the case of `CCCCCCCCCCCC(=O)[O][Sn]([CH2]CCC)([CH2]CCC)[O]C(=O)CCCCCCCCCCC` it was “inactive”; in that of `O=C(CCN1CCN(CCO)CC1)N1c2ccccc2Sc2ccc(C(F)(F)F)cc21`, 4.47 µM (active).
Take `CC(N)C(=O)OC(C)(C)Cc1ccc(Cl)cc1` (stereo not drawn): the Potency entry was “inactive”.
Still for that read-out and setting: in the case of `Nc1cc(-c2ccncc2)c[nH]c1=O` it was “inactive”; in that of `CCCCCCCCCCCCCCCC(=O)OC(C)C`, “inactive”; in that of `O=C(O)COc1ccc(C(=O)c2cccs2)c(Cl)c1Cl`, “inactive”.
Still for that read-out and setting: in the case of `O=C1CN(/N=C/c2ccc(-c3ccc([N+](=O)[O-])cc3)o2)C(=O)N1` it was 7.08 µM (active); in that of `CN(C)c1ccc(C(=C2C=CC(=[N+](C)C)C=C2)c2ccccc2)cc1`, 7.94 µM (active); in that of `COc1cc(/C=C/C(=O)N2CCN(CC(=O)N3CCCC3)CC2)cc(OC)c1OC`, “inactive”.
For the compound `COC(=O)C1=C(C)NC(C)=C(C(=O)OCC(C)C)C1c1ccccc1[N+](=O)[O-]` (stereo not drawn), the Potency is 12.6 µM (active).
Same read-out and setting: in the case of `O=C(/C=C/c1ccccc1)NCCO` it was “inactive”; in that of `Cc1[nH]cnc1CN1CCc2c(c3ccccc3n2C)C1=O`, “inactive”.
For `CC1OC1P(=O)(O)O` (stereo not drawn), the Potency result is “inactive”.
`O=C(O)Cc1ccc(-c2ccccc2)cc1`: the Potency entry was “inactive”.

The next test has as its system CP192. The test is described as above. Particulars: P. falciparum in erythrocytes, SYBR Green DNA, 72 h; series mostly up to 28.7 µM. The procedure, abridged:
as §1
`COc1ccc(-c2cc(=S)ss2)cc1`: the Potency result is “inactive”.
As for `CCCCCCCCCCCCCCCCCC(=O)O`, the Potency entry is “inactive”.
Take `CN1CCN(c2cc3c(nn2)Oc2ccccc2N3C)CC1`: the Potency entry is “inactive”.
For `CC(=O)[C@]1(O)Cc2c(O)c3c(c(O)c2[C@@H](O[C@H]2C[C@H](N)[C@H](O)[C@H](C)O2)C1)C(=O)c1c(O)cccc1C3=O`, the Potency is 13.5 µM (active).
Still for that read-out and setting: the entry for `Clc1ccccc1-c1nc(-c2ccncc2)no1` is “inactive”.
The same measure, in the same setting: the entry for `Cc1ccc(O)c(-n2nc3ccccc3n2)c1` is “inactive”; for `CCCCCC[C@@H](O)C/C=C\CCCCCCCC(=O)O` it is “inactive”.
Still for that read-out and setting: in the case of `Cc1cc(O)c2ccccc2c1O` it was “inactive”.
For `CN1[C@@H]2CC[C@H]1CC(OC(c1ccccc1)c1ccccc1)C2` (stereo partly drawn), the Potency entry is “inactive”.
As to `Nc1ccc(C(=O)O)c(O)c1`, the Potency result was “inactive”.
The same measure, in the same setting: in the case of `CCOc1ccc2nc(S(N)(=O)=O)sc2c1` it was “inactive”.
The same measure, in the same setting: in the case of `CCCCCCCCCCCC(=O)[O][Sn]([CH2]CCC)([CH2]CCC)[O]C(=O)CCCCCCCCCCC` it was “inactive”; in that of `O=C(CCN1CCN(CCO)CC1)N1c2ccccc2Sc2ccc(C(F)(F)F)cc21`, “inactive”; in that of `O=C(O)c1cc(O)c(O)c(O)c1`, “inactive”.
Consider `CC(N)C(=O)OC(C)(C)Cc1ccc(Cl)cc1` (stereo not drawn), for which the Potency result was “inactive”.
The same measure, in the same setting: the entry for `Nc1cc(-c2ccncc2)c[nH]c1=O` is “inactive”.
The same measure, in the same setting: the entry for `CCCCCCCCCCCCCCCC(=O)OC(C)C` is “inactive”; for `O=C(O)COc1ccc(C(=O)c2cccs2)c(Cl)c1Cl` it is “inactive”; for `CCCSc1ccc2nc(NC(=O)OC)[nH]c2c1` it is “inactive”.
Still for that read-out and setting: in the case of `O=C1CN(/N=C/c2ccc(-c3ccc([N+](=O)[O-])cc3)o2)C(=O)N1` it was “inactive”; in that of `CN(C)c1ccc(C(=C2C=CC(=[N+](C)C)C=C2)c2ccccc2)cc1`, “inactive”; in that of `COc1cc(/C=C/C(=O)N2CCN(CC(=O)N3CCCC3)CC2)cc(OC)c1OC`, “inactive”.
Take `CCCC(=O)OC[C@@H](OC(=O)CCC)[C@@H](OC(=O)CCC)[C@H](Cn1c2nc(=O)[nH]c(=O)c-2nc2cc(C)c(C)cc21)OC(=O)CCC`: the Potency entry is “inactive”.
Still for that read-out and setting: the entry for `O=C(/C=C/c1ccccc1)NCCO` is “inactive”; for `Cc1[nH]cnc1CN1CCc2c(c3ccccc3n2C)C1=O` it is “inactive”; for `CC1OC1P(=O)(O)O` (stereo not drawn) it is “inactive”.
Same read-out and setting: in the case of `NC(=O)C(c1ccccc1)(c1ccccc1)[C@@H]1CCN(CCc2ccc3c(c2)CCO3)C1` it was “inactive”; in that of `Cc1nc2ccccc2n1Cc1ccc(Cl)cc1`, “inactive”.
Same read-out and setting: the entry for `C[S+](CC[C@H](N)C(=O)O)C[C@H]1O[C@@H](n2cnc3c(N)ncnc32)[C@H](O)[C@@H]1O` (stereo partly drawn) is “inactive”; for `O=C(O)Cc1ccc(-c2ccccc2)cc1` it is “inactive”.
